Source: the supplement of paper PMC10849652
The full data set covers some 8,800 targets. This sample favours those with a hit. About 0.5% of all pairs of compound and target were hits.

These targets were tested with c1cn2cc(-c3ccc4cn[nH]c4c3)nc(Nc3ccc(N4CCOCC4)cc3)c2n1 [entospletinib] (assay: log2 fold change, soluble protein after heating vs DMSO (PISA); higher = thermal stabilisation; K562 lysate, 10 uM; active = over 0.2 and 3.5 SD of the protein, either way, in both replicates (recomputed)).
In short: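 To prepare the extract, K562 pellets were dounce-homogenised in PBS pH 7.4 with 1 mM MgCl2, giving crude material at 1 mg/mL protein. This was treated with 10 μM compound for 30 min, then heated in aliquots for 3 min over 48°C-58°C before pooling and addition of NP-40 to 0.5% at 4°C. Centrifugation at 21,000xg for 90 min left soluble protein in the supernatant, which TMTpro 16plex LC-MS/MS quantified with equalised channel sums. Results are log-two fold changes in thermal stability compared with solvent controls, from duplicates.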

Sequence of UniProt Q9H3P2 (Q9H3P2 whole entry, looked up): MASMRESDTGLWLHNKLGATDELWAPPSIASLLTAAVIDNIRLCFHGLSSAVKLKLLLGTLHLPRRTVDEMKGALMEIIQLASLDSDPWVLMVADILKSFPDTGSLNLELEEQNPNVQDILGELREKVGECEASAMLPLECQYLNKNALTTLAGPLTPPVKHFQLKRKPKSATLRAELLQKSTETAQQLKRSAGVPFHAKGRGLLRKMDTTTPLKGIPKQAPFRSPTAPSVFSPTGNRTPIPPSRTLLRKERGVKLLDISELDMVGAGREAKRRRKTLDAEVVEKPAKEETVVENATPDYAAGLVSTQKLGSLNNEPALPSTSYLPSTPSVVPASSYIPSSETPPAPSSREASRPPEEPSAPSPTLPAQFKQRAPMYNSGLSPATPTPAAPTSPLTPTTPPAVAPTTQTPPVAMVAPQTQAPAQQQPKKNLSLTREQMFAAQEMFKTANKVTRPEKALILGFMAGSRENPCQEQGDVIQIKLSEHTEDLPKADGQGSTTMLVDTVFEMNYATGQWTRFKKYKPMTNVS
Sequence of UniProt Q5TEU4 (Q5TEU4 whole entry, looked up): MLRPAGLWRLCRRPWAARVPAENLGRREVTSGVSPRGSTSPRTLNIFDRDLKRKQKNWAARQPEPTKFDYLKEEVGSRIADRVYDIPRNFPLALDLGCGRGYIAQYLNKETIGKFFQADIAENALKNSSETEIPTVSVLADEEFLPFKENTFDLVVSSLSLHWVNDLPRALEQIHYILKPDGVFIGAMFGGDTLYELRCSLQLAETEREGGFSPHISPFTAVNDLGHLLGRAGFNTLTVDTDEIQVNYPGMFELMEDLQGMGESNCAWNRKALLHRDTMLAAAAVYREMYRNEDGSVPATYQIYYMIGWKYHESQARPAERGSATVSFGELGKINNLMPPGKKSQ
Sequence of UniProt Q9ULX3 (Q9ULX3 whole entry, looked up): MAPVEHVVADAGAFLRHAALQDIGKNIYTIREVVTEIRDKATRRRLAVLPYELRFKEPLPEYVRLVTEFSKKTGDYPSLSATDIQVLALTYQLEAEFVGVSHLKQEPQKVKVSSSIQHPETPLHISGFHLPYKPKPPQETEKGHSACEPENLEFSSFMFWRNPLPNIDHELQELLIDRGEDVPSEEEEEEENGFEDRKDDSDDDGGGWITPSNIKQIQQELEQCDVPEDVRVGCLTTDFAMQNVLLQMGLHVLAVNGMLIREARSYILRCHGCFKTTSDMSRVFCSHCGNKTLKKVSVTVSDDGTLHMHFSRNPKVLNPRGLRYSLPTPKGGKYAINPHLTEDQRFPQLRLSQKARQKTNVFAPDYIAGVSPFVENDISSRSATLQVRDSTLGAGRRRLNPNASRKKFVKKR
Sequence of UniProt Q86XI2 (Q86XI2 whole entry, looked up): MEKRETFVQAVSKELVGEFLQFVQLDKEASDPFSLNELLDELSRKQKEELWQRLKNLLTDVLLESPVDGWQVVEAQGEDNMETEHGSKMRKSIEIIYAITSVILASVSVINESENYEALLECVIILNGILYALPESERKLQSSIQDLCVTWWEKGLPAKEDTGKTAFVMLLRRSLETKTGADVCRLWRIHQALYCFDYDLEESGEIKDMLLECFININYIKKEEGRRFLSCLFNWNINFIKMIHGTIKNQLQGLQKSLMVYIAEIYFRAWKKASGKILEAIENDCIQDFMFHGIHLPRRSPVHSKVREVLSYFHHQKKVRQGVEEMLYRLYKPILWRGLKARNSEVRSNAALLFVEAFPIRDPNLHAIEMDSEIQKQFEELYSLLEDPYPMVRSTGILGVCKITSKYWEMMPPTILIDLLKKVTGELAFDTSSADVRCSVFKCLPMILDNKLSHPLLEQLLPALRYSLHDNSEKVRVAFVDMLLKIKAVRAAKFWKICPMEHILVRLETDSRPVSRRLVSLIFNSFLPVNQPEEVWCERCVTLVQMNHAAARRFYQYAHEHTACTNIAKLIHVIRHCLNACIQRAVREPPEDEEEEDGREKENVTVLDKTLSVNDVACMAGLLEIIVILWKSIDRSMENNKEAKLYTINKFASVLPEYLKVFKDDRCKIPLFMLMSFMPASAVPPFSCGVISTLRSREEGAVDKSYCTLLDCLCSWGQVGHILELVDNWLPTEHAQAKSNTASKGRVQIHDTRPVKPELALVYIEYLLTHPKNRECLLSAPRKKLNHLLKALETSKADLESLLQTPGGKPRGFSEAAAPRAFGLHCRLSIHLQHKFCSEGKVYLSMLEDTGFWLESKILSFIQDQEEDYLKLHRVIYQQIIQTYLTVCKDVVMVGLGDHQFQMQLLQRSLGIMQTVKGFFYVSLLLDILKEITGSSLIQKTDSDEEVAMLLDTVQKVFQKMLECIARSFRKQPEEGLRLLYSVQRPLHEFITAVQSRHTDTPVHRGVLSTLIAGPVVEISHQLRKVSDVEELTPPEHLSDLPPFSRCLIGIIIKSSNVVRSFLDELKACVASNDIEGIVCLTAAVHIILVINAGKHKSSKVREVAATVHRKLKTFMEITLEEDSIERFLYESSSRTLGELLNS
Sequence of UniProt O43913 (O43913 whole entry, looked up): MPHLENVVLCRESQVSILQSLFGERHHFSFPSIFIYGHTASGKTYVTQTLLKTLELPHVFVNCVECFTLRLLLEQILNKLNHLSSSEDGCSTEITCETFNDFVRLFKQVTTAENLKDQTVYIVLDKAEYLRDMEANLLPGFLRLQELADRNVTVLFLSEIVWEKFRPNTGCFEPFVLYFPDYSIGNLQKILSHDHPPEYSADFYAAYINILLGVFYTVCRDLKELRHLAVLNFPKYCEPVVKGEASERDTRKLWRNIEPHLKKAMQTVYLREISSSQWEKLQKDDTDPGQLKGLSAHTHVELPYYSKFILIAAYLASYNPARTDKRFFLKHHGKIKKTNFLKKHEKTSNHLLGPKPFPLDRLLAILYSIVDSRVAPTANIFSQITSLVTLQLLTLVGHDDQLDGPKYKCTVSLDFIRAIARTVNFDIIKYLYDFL
Sequence of UniProt Q9Y530 (Q9Y530 whole entry, looked up): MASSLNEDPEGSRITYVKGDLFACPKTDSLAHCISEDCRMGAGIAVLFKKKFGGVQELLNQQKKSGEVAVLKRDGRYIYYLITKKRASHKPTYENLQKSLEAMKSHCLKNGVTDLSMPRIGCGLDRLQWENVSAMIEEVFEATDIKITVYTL
Sequence of UniProt Q9NTK5 (Q9NTK5 whole entry, looked up): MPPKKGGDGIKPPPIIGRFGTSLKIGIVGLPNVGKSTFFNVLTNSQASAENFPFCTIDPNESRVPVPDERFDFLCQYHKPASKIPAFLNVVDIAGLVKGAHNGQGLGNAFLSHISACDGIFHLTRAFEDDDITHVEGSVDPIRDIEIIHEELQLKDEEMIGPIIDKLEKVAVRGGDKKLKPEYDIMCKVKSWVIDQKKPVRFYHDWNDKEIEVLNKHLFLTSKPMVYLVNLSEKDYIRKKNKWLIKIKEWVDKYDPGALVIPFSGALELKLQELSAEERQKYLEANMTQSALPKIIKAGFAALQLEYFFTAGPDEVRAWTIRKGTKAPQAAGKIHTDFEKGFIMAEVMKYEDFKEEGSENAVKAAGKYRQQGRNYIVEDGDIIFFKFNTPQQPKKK
Sequence of UniProt Q13153 (Q13153 whole entry, looked up): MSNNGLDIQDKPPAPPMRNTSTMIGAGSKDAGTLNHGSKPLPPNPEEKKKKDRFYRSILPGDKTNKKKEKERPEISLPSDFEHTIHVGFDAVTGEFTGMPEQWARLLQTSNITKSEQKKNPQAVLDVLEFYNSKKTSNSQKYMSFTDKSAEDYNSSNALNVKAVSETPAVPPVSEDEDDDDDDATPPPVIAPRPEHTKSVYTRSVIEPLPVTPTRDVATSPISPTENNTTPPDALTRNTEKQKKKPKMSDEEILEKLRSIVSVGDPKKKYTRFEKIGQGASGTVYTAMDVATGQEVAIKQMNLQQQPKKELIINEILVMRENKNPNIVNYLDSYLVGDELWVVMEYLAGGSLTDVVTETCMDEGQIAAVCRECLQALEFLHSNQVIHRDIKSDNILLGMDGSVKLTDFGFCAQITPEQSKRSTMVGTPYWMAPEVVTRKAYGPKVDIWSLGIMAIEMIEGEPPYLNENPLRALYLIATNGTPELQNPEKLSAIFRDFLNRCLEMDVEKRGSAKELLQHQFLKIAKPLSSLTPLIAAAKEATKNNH
Sequence of UniProt Q8TE04 (Q8TE04 whole entry, looked up): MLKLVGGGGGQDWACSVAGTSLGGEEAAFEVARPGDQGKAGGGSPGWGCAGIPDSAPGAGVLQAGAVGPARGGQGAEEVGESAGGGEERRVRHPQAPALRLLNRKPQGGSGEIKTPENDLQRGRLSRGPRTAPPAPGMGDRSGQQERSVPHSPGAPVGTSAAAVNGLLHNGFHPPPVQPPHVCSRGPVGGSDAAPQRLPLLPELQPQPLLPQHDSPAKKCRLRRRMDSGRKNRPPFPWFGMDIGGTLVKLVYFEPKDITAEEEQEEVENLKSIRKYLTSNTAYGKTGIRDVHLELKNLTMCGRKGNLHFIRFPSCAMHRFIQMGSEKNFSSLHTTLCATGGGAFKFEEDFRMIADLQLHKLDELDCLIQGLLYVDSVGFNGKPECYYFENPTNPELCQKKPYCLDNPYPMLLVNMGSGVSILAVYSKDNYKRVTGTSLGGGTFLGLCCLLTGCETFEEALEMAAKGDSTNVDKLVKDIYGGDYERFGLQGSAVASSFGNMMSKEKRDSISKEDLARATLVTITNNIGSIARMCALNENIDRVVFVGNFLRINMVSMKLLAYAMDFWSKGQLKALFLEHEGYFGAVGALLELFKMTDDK
Sequence of UniProt Q15653 (Q15653 whole entry, looked up): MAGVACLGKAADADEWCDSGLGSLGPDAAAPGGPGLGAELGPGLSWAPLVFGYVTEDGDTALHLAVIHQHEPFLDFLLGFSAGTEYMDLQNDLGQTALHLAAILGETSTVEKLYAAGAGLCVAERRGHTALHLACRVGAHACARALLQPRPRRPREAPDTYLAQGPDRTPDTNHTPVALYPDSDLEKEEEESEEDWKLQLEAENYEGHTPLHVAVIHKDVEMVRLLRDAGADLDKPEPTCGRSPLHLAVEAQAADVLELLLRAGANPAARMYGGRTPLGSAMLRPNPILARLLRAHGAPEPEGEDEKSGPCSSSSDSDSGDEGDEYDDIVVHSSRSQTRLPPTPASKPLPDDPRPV

log2 fold change, inactive:
MRPL53 (UniProt Q96EL3) 0.033
PAK1 (UniProt Q13153) 0.051
MVB12A (UniProt Q96EY5) 0.042
MRPS31 (UniProt Q92665) 0
MYO1D (UniProt O94832) -0.002
NSUN2 (UniProt Q08J23) 0.011
MSH2 (UniProt P43246) 0.034
NF1 (UniProt P21359) 0.025
OARD1 (UniProt Q9Y530) 0.024
MT-ATP8 (UniProt P03928) -0.009
NOB1 (UniProt Q9ULX3) 0.024
NDUFAF5 (UniProt Q5TEU4) -0.046
NCAPH2 (UniProt Q6IBW4) -0.008
NCAPG2 (UniProt Q86XI2) 0.009
OSGEP (UniProt Q9NPF4) 0.002
OGFOD2 (UniProt Q6N063) -0.001
ORC5 (UniProt O43913) 0.066
MRPL58 (UniProt Q14197) 0.041
NUCB2 (UniProt P80303) -0.008
NFKBIB (UniProt Q15653) 0
OCRL (UniProt Q01968) -0.032
NFAT5 isoform 5 (UniProt O94916) -0.061
OLA1 (UniProt Q9NTK5) 0.043
OAT (UniProt P04181) 0.029
PANK1 (UniProt Q8TE04) 0.08
MTHFD1L (UniProt B7ZM99) -0.02
NUSAP1 (UniProt Q9BXS6) -0.001
NUP205 (UniProt Q92621) 0.005
N6AMT1 (UniProt Q9Y5N5) -0.011
NARF (UniProt Q9UHQ1) -0.054
NBEAL2 (UniProt Q6ZNJ1) 0.026
NELFA (UniProt Q9H3P2) -0.027
